Source: PubChem BioAssay
USP1 inh = blocks the human USP1/UAF1 deubiquitinase complex. actives 0.23% (n = 390,000). recombinant USP1/UAF1, Ub-Rhodamine cleavage fluorescence. O94782. Potency, µM (highest dose often 57.1 µM), without a hit: top-dose activity change, negative = inhibition, actives largely listed as inhibitors; note: potency is the fitted concentration of half-maximal effect; nearly all actives have a fitted effect of over 60% in size
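1 nM enzyme complex + cpd, 15 min RT; start with Ub-Rho 150nM final; kinetic fluorescence ex 480/em 540, 6 reads q60 s. Buffer 50mM HEPES pH 7.8, 0.5mM EDTA, 0.1 mg/ml BSA, 1mM TCEP, 0.01% Tween-20.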
USP2a inh = blocks human ubiquitin-specific protease USP2a | O75604 | actives 0.01% (n = 330,000) | USP2 core, Ub-CHOP2 coupled fluorogenic reporter, 485/531 | Potency, µM (highest dose often 38.3 µM), for inactives: top-dose activity change, negative = inhibition, most hits filed as inhibitors;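 note: potency is the fitted concentration of half-maximal effect; plate controls were DMSO wells for no effect and full inhibition by NEM control for full effect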
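Deubiquitinase activity read as fluorescence (485/531 nm) after Ub-CHOP2 cleavage activates the enterokinase reporter on its substrate; USP2 core 10nM, Ub-CHOP2 and substrate 25nM each, 30min compound preincubation then 60min RT; data normalized to NEM, curves fitted.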
PI5P4Ka inh = inhibitors of human PI5P4K alpha; P48426; PI5P4Kalpha enzyme, ADP-Glo luminescence, 60 min; active compounds read low; max response, %; actives 1.2% (n = 330,000); AID 652105; active = max response of -50% or lower; inconclusive = between -30% and -50%; inactive = -30% or higher; note: value at the top dose of about 77 µM
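Compounds were pin-transferred onto PI5P4Kalpha and substrate in HEPES pH 7.4 buffer with EGTA, CHAPS and 5% DMSO. ATP (5 microM final) started the reaction, which ran 60 minutes at room temperature before ADP-Glo detection.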
WRN helicase inh = blocks human WRN helicase; actives 0.46% (n = 360,000); Potency, µM (titrated, usually from 114 µM), for the others: at the highest dose activity change, negative = inhibition, usual class: inhibitors; WRN helicase unwinding, fluorescent forked duplex, kinetic; AID 651768; Q14191; note: potency is the fitted concentration of half-maximal effect; nearly all actives have a fitted effect of over 55% in size
Target sequence (Q14191 whole entry, looked up): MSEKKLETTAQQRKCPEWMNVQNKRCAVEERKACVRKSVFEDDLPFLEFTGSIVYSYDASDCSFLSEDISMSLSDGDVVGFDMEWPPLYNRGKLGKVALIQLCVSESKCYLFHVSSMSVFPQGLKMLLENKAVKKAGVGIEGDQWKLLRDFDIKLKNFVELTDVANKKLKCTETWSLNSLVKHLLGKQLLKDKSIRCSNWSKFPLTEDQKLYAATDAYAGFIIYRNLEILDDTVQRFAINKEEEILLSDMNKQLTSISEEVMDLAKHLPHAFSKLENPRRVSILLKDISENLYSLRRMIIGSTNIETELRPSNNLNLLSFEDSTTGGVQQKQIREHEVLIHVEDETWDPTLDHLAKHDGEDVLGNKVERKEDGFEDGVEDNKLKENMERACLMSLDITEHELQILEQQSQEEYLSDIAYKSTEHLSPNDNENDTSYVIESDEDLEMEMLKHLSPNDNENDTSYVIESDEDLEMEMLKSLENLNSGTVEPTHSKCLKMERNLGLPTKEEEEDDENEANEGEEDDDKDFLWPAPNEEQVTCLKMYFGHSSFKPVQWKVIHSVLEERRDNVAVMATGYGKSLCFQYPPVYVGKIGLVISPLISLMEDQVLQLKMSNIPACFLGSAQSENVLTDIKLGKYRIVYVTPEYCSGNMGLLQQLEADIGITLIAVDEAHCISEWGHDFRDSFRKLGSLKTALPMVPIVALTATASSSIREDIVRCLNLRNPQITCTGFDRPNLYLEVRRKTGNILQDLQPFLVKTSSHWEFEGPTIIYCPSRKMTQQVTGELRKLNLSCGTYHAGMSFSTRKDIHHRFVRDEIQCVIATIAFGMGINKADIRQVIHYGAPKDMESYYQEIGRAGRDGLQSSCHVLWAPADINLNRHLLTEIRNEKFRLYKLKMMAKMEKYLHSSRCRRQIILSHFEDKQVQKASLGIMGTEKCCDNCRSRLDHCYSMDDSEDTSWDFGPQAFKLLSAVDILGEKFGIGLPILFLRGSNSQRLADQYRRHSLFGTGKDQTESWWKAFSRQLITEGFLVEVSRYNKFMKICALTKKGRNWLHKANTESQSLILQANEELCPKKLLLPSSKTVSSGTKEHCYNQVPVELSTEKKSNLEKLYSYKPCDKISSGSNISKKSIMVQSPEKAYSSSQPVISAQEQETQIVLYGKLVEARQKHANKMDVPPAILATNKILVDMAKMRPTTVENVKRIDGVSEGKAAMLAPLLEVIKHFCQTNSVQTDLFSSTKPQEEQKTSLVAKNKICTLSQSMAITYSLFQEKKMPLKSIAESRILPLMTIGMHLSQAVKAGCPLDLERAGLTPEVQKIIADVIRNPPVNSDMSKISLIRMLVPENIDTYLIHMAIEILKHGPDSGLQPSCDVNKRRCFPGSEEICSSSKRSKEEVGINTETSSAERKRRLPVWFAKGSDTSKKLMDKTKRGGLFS
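Screening of the MLSMR collection measured strand separation of a quenched forked DNA duplex (100 nM) by 20 nM WRN with 2 mM ATP, all final. Compounds were preincubated with enzyme 15 min at room temperature.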
PLK1 PBD inh = blocks phosphopeptide binding to human PLK1 polo-box domain; actives 2.8% (n = 360,000); Potency, µM, inactives show max response, negative = inhibition, most hits filed as inhibitors; Plk1 PBD binding of FITC phosphopeptide, fluorescence polarization; P53350; AID 720504; note: potency is the fitted concentration of half-maximal effect; series mostly up to about 57 µM; nearly all actives have a fitted effect of over 65% in size
* hit, by the source's call; ? = inconclusive; nt = not tested or not shown; [ ] = remark or other dose. Compounds with a hit are over-represented: about 3.3% of the library has one in this group of screens. Unless noted, calls come from the whole dose curve; as a rule, active = well fitted curve in the direction sought with a large enough effect; inconclusive = small, poorly fitted or top-dose-only effect, or another doubt; inactive = no such curve, though single readings can be large; an effect the other way counts as inactive or inconclusive. Unless noted, % is set by controls: 0 for no effect and ±100 for the full control effect.

SMILES	USP1 inh	USP2a inh	PI5P4Ka inh	WRN helicase inh	PLK1 PBD inh
O=C1C=C(NCc2ccccc2)c2ccccc2C1=O	2.5µM*	3%	2	?	?
Cc1ccsc1/C=C1/SC(N2CC(C)OC(C)C2)=NC1=O (stereo unspecified)	-5%	-1%	11	-8%	30µM*
Cc1ccc(N(CC(=O)N2CCN(c3cccc(C)c3C)CC2)S(=O)(=O)c2c(C)nn(C)c2C)cc1	-8%	nt	nt	nt	nt
Cc1nc2ccccn2c1-c1ccnc(=S)[nH]1	-7%	0%	?	?	27µM*
O=C1S/C(=C\c2ccc(N3CCOCC3)o2)C(=O)N1Cc1ccc(F)cc1	5.6µM*	4%	nt	-17%	36%
COc1ccc2oc(=O)c(/C(N)=N/NC(=O)c3ccncc3)cc2c1	-19%	0%	3	-11%	24µM*
CSc1nc(=NC(C)=O)ss1	-9%	-1%	?	-2%	7.9µM*
COc1ccc(NC(=S)NC(=NS(=O)(=O)c2ccc(Cl)cc2)c2ccccc2)cc1	-4%	0%	4	-5%	12µM*
Cc1ccc(-c2cc(C(=O)N3CC(C)OC(C)C3)c3ccccc3n2)o1 (stereo unspecified)	-25%	-2%	-3	-4%	-6%
CN(N)c1ccc2c(C(F)(F)F)cc(C(F)(F)F)nc2n1	-17%	3%	4	11%	24µM*
C#CCNC(=O)C1=C[C@@H](c2ccc(C#C)cc2)C[C@@H](OCCCCO)O1	-26%	nt	-56*	-31%	-12%
CC(C)[C@H]1COCCS(=O)(=O)N1Cc1ccccc1-c1ccc(C(C)(C)C)cc1	-30%	0%	19	-16%	-6%
C#CCOc1ccc(Cl)cc1/C=C1/C(=O)ON=C1C	-13%	4%	-1	-3%	?
S=c1[nH]c(-c2ccc(Cl)cc2)cs1	-15%	-3%	?	-22%	9.5µM*
CCOc1ccccc1NC(=O)C1CCN(S(=O)(=O)c2ccc3c(c2)CCCN3C(C)=O)CC1	-24%	nt	nt	nt	nt
Cn1ncc(Cl)c1C(=O)NC(=S)Nc1sc2c(c1C#N)CCCCC2	-3%	-1%	-7	18%	8.4µM*
CC(C)C(NC(=O)c1ccccc1Br)c1ccccc1 (stereo unspecified)	-10%	2%	5	-3%	-9%
O=C(CN1C(=O)/C(=C\c2cccc(Br)c2)Oc2ccccc21)NCCCN1CCOCC1	-29%	2%	-2	7%	27µM*
Cc1nc(CC(=O)Nc2cccc(C)c2C)cs1	-11%	nt	nt	nt	nt
Nc1nonc1NC(=O)CSc1nc2ccccc2s1	-14%	nt	-5	-10%	?
CN(C)c1ccc(CNC(=O)CCNS(=O)(=O)c2cc(Br)cnc2N)cc1	-20%	-1%	-8	1%	27µM*
CCOc1ccc(NC(=O)C(=O)NCC(c2cccnc2)N2CCc3ccccc32)cc1 (stereo unspecified)	-12%	nt	nt	nt	nt
Cc1ccc(NC(=O)N2CCN(C(=O)c3nsc4ccccc34)CC2)cc1C	-8%	nt	nt	nt	nt
CCOCCCNS(=O)(=O)c1ccc(NC(=O)c2ccc(OC)c([N+](=O)[O-])c2)cc1	-3%	9%	-30	-29%	3.4µM*
COc1ccc(N(CC(=O)Nc2cc(C)cc(C)c2)S(=O)(=O)c2ccccc2[N+](=O)[O-])c(OC)c1	-29%	-5%	4	-2%	-7%
SMILES	USP1 inh	USP2a inh	PI5P4Ka inh	WRN helicase inh	PLK1 PBD inh
CC1=Nc2ccccc2/C1=C/c1nc(-c2ccc(C)s2)oc1O	14%	2%	8	19%	5%
COc1cccc(CNC(=O)CCc2c(C)nc3c4c(C)cc(C)nc4nn3c2C)c1	-9%	nt	nt	nt	nt
Cc1cc(C)nc(SCC(=O)Oc2ccc3oc(=O)cc(C)c3c2)n1	-6%	2%	4	-2%	27µM*
COc1cccc(NC(=O)CN(C)C(=O)c2cc3c(s2)CCC(C)C3)c1 (stereo unspecified)	5%	2%	5	-7%	2%
CCOc1ccccc1CNc1ncnc2c1nc1n2CCCC1	-25%	nt	nt	nt	nt
COc1ccc(C)cc1S(=O)(=O)N1CCOCC1	-15%	0%	-11	6%[57.1 µM]	19µM*
CSc1ncc(C(=O)NCc2ccc(Cl)cc2)c(C(F)(F)F)n1	12%	nt	nt	nt	nt
CCCn1nc([N+](=O)[O-])c(C(C#N)c2nc3ccccc3s2)c(Cl)c1=O (stereo unspecified)	?	-10%	nt	?	24µM*
O=S(=O)(Nc1ncccn1)c1ccccc1	-8%	1%	-18	5%	24µM*
Cc1ccc(-c2ccc(=O)n(CC(=O)NC(C)c3ccccc3)n2)cc1 (stereo unspecified)	-21%	nt	nt	nt	nt
CCOC(=O)c1c(-n2c(C)cc(C=O)c2C)sc2c1CCCC2	-15%	-5%	nt	-5%	-9%
CCCOC(=O)c1cc(-c2ccc(/C=C3/C(=O)N(C)C(=O)C(C#N)=C3C)o2)ccc1Cl	?	nt	-58*	-7%[11.6 µM]	19µM*
O=S(=O)(c1ccc(-n2cnnn2)cc1)N1CCN(c2cccc(C(F)(F)F)c2)CC1	-10%	nt	nt	nt	nt
Cc1ccc2c(c1Br)C(O)(CC(=O)c1ccc(F)cc1)C(=O)N2 (stereo unspecified)	-20%	nt	nt	nt	nt
COC(=O)c1nn(-c2ccccc2)c(Cl)c1/C=N/OCc1c(Cl)cccc1Cl	2%	nt	7	-11%	-13%
O=C1c2sc3nc4c(c(=O)n3c2C(=O)N1c1ccccc1)CCC4	-15%	0%	-4	-4%	21µM*
N#Cc1c(Cl)nsc1NN	-26%	-1%	?	-32%	30µM*
CCc1cc2c(SCC(=O)c3ccc(C)cc3)ncnc2s1	-10%	0%	9	15%	30µM*
COc1ccc(CC(=O)N/N=C\c2cc(Br)c(O)c(Br)c2)cc1	-14%	-1%	-68*	2%	-5%
O=C(/C=C/c1ccc(Cl)cc1)NC1CC2CCC1C2 (stereo unspecified)	5%	3%	-14	0%	-18%
Cc1nn(C)c(Oc2cccc(Cl)c2)c1C#N	-17%	0%	-28	14%	8.4µM*
CC(=O)C(C(C)=O)C(NC(=O)c1cccnc1)(C(F)(F)F)C(F)(F)F	3%	1%	-63*	89µM*	2.7µM*
CC(C)C(NC(=O)c1ccccc1F)C(=O)NCc1ccccc1 (stereo unspecified)	-16%	0%	5	3%	27µM*
O=C(Nc1ccc(S(=O)(=O)Nc2cnc3ccccc3n2)cc1)c1ccc(Cl)c([N+](=O)[O-])c1	-17%	-1%	-14	-18%	42µM*
O=C(Nc1ccccc1N1CCN(C(=O)c2ccccc2)CC1)c1cc(Br)ccc1Cl	-13%	-1%	3	-9%	-4%
O=C(CCc1nnc2ccc(NCc3ccccc3)nn12)NC1CCCCC1	-17%	1%	-2	-7%	24µM*
CN1C(=O)/C(=C\c2cccc(OCc3ccccc3)c2)SC1=S	-21%	4%	0	-1%[57.1 µM]	1%
